Here are results for 35 sequences from the supplement of paper PMC10338343.

± gives the standard deviation.
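Further: 1 nM active piRISC with 0.1 nM target library at 33 °C single turnover.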

The experiment deals with MILI (PIWIL2) piRISC loaded with L1MC piRNA (26 nt). The experiment can be described thus: pre-steady-state target cleavage rate (min^-1); guide: L1MC piRNA 5'p-UAACUAAAUACUAUGCAAGCUGUAGG; MIWI and MILI are mouse PIWI proteins and EfPiwi is from a freshwater sponge; tags in brackets are library labels; higher = faster piRNA-guided slicing of the target. The conditions noted are these: auxiliary factor: 500 nM mouse GTSF1. The essentials:
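Cleave-'n-Seq measured uncleaved targets by sequencing after a transcribed, DNA-blocked target RNA library […] was mixed with 1 nM active affinity-purified piRISC holding one synthetic guide, with or without 500 nM GTSF1 partner protein, at 33 °C in HEPES–potassium acetate buffer for 0–8 or 0–960 min. Counts were normalised to depth and to weakly complementary targets, three trials were pooled, and k3 was capped at 0.0001 min^-1. A burst-and-steady-state fit gave the pre-steady-state cleavage rate.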
In the case of UCCUGGAUGUCGAACGAUCAGUAUUUAGUUA, the “pre-steady-state target cleavage rate” value is under 0.0001.
The same measure for UCCUGGAUCAGCUUGCAUUGUAUUUACUUA: 0.146 ± 0.027; for UCCUGGAUGUCGAUCCAUAGUAUUUAGUUA: 0.00686 ± 0.0039; for UCCUGGUACUGCUUGCAUAGUAUUUACUUA: 0.0201 ± 0.0085.
For the sequence UCCUGGAUGUCGAAGCAUAGUAUUAAGUAA, the “pre-steady-state target cleavage rate” value came out at 0.0172 ± 0.0065.
The same measure for UCCUGGAUGUCCUUGCAUAGUUAUUAGUUA: 0.00901 ± 0.004; for UCCUGGAUCUCGUUGCAUAGUAUUUACAAA: 0.0638 ± 0.014.
For the sequence UCCUGGAUCAGCUUGCAUUGUAUUUUCAAA, the “pre-steady-state target cleavage rate” value is 0.00931 ± 0.0046.
As for UCCUGGUACAGCUUGCAUACUAUUUACUUA, the “pre-steady-state target cleavage rate” value is 0.05 ± 0.014.
For UCCUGGAUGUCGUUGCAUAGUAUAUUGUUA, the “pre-steady-state target cleavage rate” value was 0.0458 ± 0.017.
Turning to UCCUGGAUCAGCUUGCAAAGAAUUUAGUUA, the “pre-steady-state target cleavage rate” value stood at 0.0118 ± 0.0054.
Consider UCCUCCUACAGCUUGCAUACUUUUUAGUUA, for which the “pre-steady-state target cleavage rate” value came to 0.00693 ± 0.0043.
With UCCUGGAUCAGCUUGCAUAGUAUAUACAAA, the “pre-steady-state target cleavage rate” value was 0.0964 ± 0.023.
Turning to UCCUGGAUGAGCUUCGAUAGUAUUUAGUUA, the “pre-steady-state target cleavage rate” value was 0.108 ± 0.013.
Turning to UCCUGGAUGUCGAUGCAUAGUAUUUAUUUA, the “pre-steady-state target cleavage rate” value was found to be 0.0578 ± 0.015.
As for UCCUCCUACACCUUGCAUAGUAUUUUCAAA, the “pre-steady-state target cleavage rate” value turned out to be 0.0721 ± 0.021.
On to UCCUCCUACAGCUUGCAUUCUAUUUAGUUA, for which the “pre-steady-state target cleavage rate” value was determined as 0.0458 ± 0.0096.
Take UCCUGGAUGUCGAUGCUUAGUAUUUAGUAA: the “pre-steady-state target cleavage rate” value turned out to be 0.0164 ± 0.0045.
Take UCCUGGAUGAGCUUGCUUAGUAUUUAGAAA: the “pre-steady-state target cleavage rate” value was 0.0548 ± 0.017.
As for UCCUCCAUGAGCUUGCAUAGUAUUUACAAA, the “pre-steady-state target cleavage rate” value came out at 0.0266 ± 0.0095.
With UCCUGGAUGUCGUAGCAUAGUAAUUAGUUA, the “pre-steady-state target cleavage rate” value came to 0.0159 ± 0.0054.
As for UCCUGCUACAGCUUGCAUACUAUUUUCAAA, the “pre-steady-state target cleavage rate” value amounted to 0.0295 ± 0.01.
As to UCCUCCUACAGCUACCAUAGUAUUUACAAA, the “pre-steady-state target cleavage rate” value turned out to be 0.0179 ± 0.008.
Regarding UCCUGGAUGUCGAAGUCAUAGUAUUUAGUUA, the “pre-steady-state target cleavage rate” value amounted to 0.00447 ± 0.003.
Under UCCUGGAUGUCGAUGCAUAGUAUAAUGUUA stands 0.031 ± 0.012.
Consider UCCUGGAUCAGCUUGGUAAGUAUUUAGUAA, for which the “pre-steady-state target cleavage rate” value turned out to be 0.0371 ± 0.011.
With UCCUGGAUCAGCUUGCAUAUGUAUUUAGUUA, the “pre-steady-state target cleavage rate” value was determined as 0.00465 ± 0.0046.
With UCCUGGUACAGCUUGCAUAGUAUUUCGUUA, the “pre-steady-state target cleavage rate” value was found to be 0.114 ± 0.037.
Turning to UCCUGGAUGUGCUUGCAAAGUAUUUAGAUA, the “pre-steady-state target cleavage rate” value was determined as 0.0284 ± 0.008.
Regarding UCCUGGAUGACGAUGCAUAGUAUUUAGUAA, the “pre-steady-state target cleavage rate” value stood at 0.128 ± 0.016.
Turning to UCCUGGAUGAGCUUGCAUUGUAUUUUGUUA, the “pre-steady-state target cleavage rate” value was 0.0997 ± 0.015.
With UCCUGGAUGAGCUUGCAUAGUAUUAAGAAA, the “pre-steady-state target cleavage rate” value turned out to be 0.0183 ± 0.0092.
The same measure for UCCUGGAACAGCUUGCUAUGUAUUUAGUAA: 0.0125 ± 0.0054.
Under UCCUGGAUCACGAUGCAUAGUAUUUAGAAA stands 0.111 ± 0.017; under UCCUGGAUGUCGAAGCAUAGUAUUGUAGUUA, 0.00801 ± 0.0041.
